For assay [1], the target named is Homeodomain-interacting protein kinase 3 (Homo sapiens) (UniProt Q9H422). The note with it: at 10 µM.
The target in assay [2] is T1, Serine/threonine-protein kinase haspin (Homo sapiens) (UniProt Q8TF76).
T1 sequence (whole entry): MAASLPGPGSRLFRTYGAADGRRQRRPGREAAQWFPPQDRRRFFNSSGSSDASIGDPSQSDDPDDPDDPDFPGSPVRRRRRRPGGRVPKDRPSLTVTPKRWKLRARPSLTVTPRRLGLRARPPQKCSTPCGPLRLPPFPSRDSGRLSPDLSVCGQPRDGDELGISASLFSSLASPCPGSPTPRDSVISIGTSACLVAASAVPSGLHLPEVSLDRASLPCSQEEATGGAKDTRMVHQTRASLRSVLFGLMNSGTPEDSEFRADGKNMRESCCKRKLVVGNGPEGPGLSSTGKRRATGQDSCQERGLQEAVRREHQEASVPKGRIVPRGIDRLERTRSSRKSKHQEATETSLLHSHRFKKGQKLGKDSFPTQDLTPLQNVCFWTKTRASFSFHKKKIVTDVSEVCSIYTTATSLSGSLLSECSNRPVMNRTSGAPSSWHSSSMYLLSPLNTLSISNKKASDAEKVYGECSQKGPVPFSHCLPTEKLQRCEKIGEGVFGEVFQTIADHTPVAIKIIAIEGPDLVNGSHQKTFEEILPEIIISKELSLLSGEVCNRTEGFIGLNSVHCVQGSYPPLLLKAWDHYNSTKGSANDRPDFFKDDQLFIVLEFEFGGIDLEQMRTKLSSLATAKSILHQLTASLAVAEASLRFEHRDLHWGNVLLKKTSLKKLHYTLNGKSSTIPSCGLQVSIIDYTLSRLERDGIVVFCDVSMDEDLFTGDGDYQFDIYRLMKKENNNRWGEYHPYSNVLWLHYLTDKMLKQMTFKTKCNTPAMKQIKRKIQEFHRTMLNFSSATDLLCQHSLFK
The following applies: at 1 µM.

Assay [3] deals with T1, Serine/threonine-protein kinase haspin (Homo sapiens). The note with it: at 10 µM.
For assay [4], the target named is Tyrosine-protein kinase HCK (Homo sapiens) (UniProt P08631). The note with it: at 1 µM.
The target is the same in assay [5]. The note with it: at 10 µM.
Assay [6] has the same target. The note with it: at 1 µM. This is another data set of the same source.
For assay [7] the target is unchanged. The note with it: at 10 µM. This is another data set of the same source.
The target in assay [8] is Insulin-like growth factor 1 receptor (Homo sapiens) (UniProt P08069). The following applies: at 1 µM.
Assay [9] has the same target. The note with it: at 10 µM.
The target of assay [10] is Protein kinase C eta type (Homo sapiens) (UniProt P24723). The following applies: at 1 µM.
Assay [11] shares this target. The following applies: at 10 µM.
In assay [12] the target is Protein kinase C theta type (Homo sapiens) (UniProt Q04759). The following applies: at 1 µM.
Assay [13] has the same target. The following applies: at 10 µM.
Assay [14] deals with T2, Protein kinase C iota type (Homo sapiens) (UniProt P41743).
T2 sequence (whole entry): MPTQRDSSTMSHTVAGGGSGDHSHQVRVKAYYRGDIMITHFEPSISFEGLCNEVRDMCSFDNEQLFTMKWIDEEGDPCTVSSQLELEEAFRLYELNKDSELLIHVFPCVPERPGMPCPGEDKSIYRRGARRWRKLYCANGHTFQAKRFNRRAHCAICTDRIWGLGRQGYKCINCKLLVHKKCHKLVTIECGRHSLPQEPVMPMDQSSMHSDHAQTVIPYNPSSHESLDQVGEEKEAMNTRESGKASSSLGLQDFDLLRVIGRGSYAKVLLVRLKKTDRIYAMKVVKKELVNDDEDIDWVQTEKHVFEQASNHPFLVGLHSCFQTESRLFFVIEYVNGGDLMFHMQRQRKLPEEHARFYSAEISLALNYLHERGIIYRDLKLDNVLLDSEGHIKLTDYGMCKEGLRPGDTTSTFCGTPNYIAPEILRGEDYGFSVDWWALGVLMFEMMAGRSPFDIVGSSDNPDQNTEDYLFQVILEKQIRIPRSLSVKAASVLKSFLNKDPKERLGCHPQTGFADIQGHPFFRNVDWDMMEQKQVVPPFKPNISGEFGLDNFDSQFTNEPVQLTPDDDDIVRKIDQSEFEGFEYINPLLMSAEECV
The note with it: at 1 µM.

For assay [15], the target named is T2, Protein kinase C iota type (Homo sapiens). The note with it: at 10 µM.
Assay [16] has as its target T3, Serine/threonine-protein kinase D1 (Homo sapiens) (UniProt Q15139).
T3 sequence (whole entry): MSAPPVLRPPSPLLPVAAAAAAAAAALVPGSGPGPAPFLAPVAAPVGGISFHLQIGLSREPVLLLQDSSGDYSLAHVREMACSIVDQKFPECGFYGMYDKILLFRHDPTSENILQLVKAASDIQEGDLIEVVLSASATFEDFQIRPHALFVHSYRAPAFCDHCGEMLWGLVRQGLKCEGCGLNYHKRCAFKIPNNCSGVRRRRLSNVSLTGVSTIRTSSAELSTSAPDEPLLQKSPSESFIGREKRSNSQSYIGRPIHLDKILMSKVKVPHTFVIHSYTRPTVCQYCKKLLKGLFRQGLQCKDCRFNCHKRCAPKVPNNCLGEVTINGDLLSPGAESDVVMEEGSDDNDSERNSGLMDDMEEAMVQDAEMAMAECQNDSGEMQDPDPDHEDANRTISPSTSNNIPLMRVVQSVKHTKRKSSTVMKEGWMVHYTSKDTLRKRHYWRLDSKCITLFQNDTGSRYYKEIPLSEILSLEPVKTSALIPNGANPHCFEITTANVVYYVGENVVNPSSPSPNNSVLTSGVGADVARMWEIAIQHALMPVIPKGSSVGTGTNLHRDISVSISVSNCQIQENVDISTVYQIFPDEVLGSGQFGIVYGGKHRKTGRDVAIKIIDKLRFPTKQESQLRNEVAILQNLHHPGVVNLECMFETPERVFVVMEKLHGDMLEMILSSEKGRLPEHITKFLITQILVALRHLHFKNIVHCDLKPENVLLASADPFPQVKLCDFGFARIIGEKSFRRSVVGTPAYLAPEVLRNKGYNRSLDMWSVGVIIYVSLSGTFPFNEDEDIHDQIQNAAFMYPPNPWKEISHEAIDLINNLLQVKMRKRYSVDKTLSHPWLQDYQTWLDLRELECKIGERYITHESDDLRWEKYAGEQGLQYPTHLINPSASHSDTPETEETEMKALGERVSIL
The following applies: at 1 µM.

Assay [17] has as its target T3, Serine/threonine-protein kinase D1 (Homo sapiens). The note with it: at 10 µM.
The target in assay [18] is T4, Serine/threonine-protein kinase D2 (Homo sapiens) (UniProt Q9BZL6).
T4 sequence (whole entry): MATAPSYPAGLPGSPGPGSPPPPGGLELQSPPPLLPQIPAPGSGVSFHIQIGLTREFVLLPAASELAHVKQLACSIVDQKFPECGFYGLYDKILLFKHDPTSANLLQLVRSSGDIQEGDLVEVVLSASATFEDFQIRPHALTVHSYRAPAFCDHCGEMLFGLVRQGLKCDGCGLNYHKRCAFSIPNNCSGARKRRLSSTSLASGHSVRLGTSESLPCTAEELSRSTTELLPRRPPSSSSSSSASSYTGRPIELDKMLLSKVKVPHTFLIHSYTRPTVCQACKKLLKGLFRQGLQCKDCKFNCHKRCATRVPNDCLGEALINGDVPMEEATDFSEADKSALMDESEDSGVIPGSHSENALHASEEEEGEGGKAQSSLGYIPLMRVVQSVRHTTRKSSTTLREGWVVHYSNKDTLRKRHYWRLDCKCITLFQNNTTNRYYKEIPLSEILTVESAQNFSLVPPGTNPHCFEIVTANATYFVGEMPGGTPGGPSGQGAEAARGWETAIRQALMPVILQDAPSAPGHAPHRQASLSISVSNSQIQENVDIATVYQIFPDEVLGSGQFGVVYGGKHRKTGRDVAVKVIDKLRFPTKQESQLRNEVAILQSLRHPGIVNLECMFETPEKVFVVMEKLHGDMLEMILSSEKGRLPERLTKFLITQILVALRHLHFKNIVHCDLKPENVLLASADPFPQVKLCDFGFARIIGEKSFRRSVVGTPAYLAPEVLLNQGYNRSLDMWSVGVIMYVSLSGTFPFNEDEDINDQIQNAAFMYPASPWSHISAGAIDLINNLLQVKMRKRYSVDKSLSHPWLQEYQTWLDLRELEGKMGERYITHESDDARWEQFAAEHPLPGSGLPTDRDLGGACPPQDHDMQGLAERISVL
The following applies: at 1 µM.

In assay [19] the target is T4, Serine/threonine-protein kinase D2 (Homo sapiens). The following applies: at 10 µM.
Assay [20] deals with T5, Protein kinase C zeta type (Homo sapiens) (UniProt Q05513).
T5 sequence (whole entry): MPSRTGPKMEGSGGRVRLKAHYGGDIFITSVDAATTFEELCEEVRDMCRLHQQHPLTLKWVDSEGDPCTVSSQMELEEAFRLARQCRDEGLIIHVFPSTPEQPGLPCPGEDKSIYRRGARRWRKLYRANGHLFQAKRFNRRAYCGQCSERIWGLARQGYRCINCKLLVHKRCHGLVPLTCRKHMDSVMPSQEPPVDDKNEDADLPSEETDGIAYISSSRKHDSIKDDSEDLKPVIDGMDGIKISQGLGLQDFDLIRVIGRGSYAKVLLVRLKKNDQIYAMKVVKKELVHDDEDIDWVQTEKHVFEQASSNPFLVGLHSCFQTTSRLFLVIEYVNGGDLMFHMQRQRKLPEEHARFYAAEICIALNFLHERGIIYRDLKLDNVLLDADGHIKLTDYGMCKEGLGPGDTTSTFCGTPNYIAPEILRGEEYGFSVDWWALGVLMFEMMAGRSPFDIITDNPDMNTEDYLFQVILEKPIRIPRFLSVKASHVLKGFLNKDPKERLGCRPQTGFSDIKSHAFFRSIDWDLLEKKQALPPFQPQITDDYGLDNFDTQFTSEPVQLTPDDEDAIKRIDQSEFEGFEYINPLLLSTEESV
The following applies: at 10 µM.

Molecules are shown by their SMILES.

Drawing on ChEMBL document CHEMBL2218924, “A broad activity screen in support of a chemogenomic map for kinase signalling research and drug discovery” (Biochem J, 2013), this text covers residual activity for four compounds.

In general, residual activity refers to the signal under treatment as a percentage of the control signal.

Homeodomain-interacting protein kinase 3 (Homo sapiens), sequence (Q9H422 whole entry, looked up): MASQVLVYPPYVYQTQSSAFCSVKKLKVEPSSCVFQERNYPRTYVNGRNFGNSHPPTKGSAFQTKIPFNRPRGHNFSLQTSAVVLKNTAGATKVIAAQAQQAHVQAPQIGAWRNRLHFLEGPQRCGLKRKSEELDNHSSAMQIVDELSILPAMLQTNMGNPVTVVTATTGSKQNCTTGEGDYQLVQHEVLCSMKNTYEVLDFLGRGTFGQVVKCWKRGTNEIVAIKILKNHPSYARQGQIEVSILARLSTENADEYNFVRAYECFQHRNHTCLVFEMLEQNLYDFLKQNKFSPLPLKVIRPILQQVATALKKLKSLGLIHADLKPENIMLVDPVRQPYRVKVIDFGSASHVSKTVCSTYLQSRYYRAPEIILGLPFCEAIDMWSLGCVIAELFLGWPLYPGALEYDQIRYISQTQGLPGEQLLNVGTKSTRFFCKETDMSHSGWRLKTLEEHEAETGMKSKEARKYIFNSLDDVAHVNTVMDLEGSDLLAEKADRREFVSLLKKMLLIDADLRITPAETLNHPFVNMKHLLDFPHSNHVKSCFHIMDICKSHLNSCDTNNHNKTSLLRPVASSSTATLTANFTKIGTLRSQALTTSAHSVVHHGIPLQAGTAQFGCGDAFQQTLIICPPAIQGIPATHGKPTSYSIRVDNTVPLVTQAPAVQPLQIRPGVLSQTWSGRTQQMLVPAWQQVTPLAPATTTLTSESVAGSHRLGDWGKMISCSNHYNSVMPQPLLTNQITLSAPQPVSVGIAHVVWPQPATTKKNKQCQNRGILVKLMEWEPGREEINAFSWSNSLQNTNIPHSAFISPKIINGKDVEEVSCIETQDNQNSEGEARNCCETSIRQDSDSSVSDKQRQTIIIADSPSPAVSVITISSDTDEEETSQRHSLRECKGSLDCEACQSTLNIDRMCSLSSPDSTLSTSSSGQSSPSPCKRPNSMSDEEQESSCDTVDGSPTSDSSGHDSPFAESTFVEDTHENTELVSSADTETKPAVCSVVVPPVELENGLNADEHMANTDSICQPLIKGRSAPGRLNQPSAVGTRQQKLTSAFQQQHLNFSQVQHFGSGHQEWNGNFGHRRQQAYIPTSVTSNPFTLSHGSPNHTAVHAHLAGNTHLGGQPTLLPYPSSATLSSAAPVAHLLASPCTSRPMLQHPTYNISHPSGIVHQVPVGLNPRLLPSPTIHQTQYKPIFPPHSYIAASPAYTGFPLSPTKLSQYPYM
Protein kinase C eta type (Homo sapiens), sequence (P24723 whole entry): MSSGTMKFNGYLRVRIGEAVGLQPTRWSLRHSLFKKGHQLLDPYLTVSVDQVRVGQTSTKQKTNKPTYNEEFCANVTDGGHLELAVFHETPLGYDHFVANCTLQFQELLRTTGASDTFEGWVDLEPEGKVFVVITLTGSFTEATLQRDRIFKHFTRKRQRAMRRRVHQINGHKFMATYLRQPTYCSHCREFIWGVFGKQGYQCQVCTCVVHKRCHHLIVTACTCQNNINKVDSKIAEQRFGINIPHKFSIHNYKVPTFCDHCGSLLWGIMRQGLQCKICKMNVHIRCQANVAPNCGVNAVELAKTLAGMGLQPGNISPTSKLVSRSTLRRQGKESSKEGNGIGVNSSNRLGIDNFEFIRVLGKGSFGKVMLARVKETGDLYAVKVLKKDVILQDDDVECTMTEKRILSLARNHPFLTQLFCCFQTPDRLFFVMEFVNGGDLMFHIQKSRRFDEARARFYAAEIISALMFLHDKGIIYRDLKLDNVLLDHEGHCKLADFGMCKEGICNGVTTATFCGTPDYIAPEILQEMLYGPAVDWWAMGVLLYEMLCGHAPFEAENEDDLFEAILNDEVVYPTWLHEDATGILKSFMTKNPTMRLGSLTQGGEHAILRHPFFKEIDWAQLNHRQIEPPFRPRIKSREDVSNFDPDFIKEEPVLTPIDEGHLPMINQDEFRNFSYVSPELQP
Tyrosine-protein kinase HCK (Homo sapiens), sequence (P08631 2-526 limits assumed): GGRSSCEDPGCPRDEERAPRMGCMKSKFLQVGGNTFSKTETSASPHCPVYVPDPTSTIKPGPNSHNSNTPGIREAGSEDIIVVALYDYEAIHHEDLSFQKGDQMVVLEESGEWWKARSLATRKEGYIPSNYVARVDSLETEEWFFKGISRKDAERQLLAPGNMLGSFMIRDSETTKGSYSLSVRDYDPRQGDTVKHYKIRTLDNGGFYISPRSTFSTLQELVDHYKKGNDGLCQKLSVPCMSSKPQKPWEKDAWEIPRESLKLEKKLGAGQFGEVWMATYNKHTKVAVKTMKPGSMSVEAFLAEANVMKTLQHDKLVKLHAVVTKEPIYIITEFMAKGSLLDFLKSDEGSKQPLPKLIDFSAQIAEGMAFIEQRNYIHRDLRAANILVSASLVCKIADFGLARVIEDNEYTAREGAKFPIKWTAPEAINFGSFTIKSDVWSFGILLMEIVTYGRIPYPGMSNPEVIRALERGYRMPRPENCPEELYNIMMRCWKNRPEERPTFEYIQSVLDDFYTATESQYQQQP
Insulin-like growth factor 1 receptor (Homo sapiens), sequence (P08069 31-736 limits assumed): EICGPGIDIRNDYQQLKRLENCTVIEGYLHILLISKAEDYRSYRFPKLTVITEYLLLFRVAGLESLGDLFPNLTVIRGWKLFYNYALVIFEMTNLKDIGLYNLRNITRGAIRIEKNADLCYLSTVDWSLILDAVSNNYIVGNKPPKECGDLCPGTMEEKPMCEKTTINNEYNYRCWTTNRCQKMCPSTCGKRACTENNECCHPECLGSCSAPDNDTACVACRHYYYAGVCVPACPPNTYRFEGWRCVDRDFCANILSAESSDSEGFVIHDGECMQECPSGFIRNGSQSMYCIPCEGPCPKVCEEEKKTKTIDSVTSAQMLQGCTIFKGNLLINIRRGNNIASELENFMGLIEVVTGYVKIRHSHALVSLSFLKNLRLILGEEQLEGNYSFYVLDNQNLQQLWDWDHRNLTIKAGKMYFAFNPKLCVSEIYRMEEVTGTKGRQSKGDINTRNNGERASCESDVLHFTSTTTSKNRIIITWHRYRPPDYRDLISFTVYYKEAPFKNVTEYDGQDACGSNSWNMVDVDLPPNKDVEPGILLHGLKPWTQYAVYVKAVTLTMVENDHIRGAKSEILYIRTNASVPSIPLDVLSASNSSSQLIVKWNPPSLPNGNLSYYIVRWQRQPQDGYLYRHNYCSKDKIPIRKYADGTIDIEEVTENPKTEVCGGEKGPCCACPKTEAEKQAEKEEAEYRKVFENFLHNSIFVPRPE
Insulin-like growth factor 1 receptor (Homo sapiens), sequence (P08069 741-1367 limits assumed): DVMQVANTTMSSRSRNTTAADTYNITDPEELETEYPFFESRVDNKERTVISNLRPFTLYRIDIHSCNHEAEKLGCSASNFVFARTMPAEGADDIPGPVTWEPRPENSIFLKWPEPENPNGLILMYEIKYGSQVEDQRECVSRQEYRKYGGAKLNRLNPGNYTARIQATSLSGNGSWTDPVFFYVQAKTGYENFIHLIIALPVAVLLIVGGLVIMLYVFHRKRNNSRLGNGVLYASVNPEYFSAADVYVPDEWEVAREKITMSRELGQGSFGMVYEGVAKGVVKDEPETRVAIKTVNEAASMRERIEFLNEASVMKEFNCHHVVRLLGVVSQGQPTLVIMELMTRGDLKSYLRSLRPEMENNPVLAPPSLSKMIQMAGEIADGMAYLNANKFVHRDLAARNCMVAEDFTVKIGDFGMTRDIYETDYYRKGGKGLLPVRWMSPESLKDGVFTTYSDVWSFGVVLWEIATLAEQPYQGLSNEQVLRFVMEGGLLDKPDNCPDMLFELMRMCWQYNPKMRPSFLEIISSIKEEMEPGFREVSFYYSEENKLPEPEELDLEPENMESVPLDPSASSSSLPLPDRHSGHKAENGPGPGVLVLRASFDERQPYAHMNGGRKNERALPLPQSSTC
Protein kinase C theta type (Homo sapiens), sequence (Q04759 whole entry, looked up): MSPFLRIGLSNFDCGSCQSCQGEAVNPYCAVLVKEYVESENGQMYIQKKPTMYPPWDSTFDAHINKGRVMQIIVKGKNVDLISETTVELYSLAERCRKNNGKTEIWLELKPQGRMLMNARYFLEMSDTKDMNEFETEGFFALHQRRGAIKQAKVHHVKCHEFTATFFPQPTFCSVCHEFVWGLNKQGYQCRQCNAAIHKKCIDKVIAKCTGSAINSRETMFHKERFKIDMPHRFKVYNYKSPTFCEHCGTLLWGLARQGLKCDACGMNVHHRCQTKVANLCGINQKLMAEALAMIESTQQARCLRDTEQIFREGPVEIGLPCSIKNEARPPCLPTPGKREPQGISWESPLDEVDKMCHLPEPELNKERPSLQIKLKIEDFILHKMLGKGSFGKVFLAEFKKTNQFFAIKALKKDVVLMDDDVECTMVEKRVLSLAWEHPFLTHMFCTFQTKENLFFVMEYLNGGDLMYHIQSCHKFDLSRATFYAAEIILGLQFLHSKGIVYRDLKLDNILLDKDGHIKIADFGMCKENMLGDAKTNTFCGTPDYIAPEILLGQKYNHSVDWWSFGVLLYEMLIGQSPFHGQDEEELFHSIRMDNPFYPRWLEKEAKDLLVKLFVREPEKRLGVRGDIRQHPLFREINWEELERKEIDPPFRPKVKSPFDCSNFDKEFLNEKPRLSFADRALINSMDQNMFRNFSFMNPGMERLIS

`COc1ccc(S(=O)(=O)N(CCO)c2ccccc2CN(C)C/C=C/c2ccc(Cl)cc2)cc1`: the residual activity in [1] turned out to be 102%; in assay [2], 82%; in [3], 49%; in [4], 87%; in assay [5], 45%; in [6] it was 98%. Besides, the residual activity was 90% in [7]; 121% in [8]; 114% in [9]; 78% in assay [10]; 89% in [11]; 89% in [12]. In addition, the residual activity is 93% in assay [13]; 117% (inactive) in assay [14]; 110% in assay [15]; 83% in [16]; 77% in [17]; 102% in assay [18]. Moreover, in assay [19], the residual activity amounted to 99%.

As to `CC[n+]1c(/C=C/N(C)c2ccccc2)n(-c2ccccc2)c2ccc(-c3nc4ccccc4s3)cc21`, the residual activity in assay [2] stood at 99%; in [3], 59%; in [4], 97%; in assay [5] it was 34%; in assay [6] it was 104%; in assay [7], 95%. The residual activity in assay [8] turned out to be 126%; in assay [9] it was 43%; in assay [20] it was 96%; in assay [10], 119%; in assay [11], 88%; in assay [12], 96%. Further, the residual activity in [13] was 84%; in assay [14], 93% (inactive); in assay [15], 88%; in [16], 92%; in assay [17], 90%; in assay [18], 95%. In addition, the residual activity in [19] was 114%.

Take `CO[C@@H]1[C@H](N(C)C(=O)c2ccccc2)C[C@H]2O[C@]1(C)n1c3ccccc3c3c4c(c5c6ccccc6n2c5c31)C(=O)NC4`: the residual activity in assay [1] was 68%; in [2], 78%; in assay [3] it was 43%; in assay [4] it was 7%; in [5], 5%; in assay [7], 12%. In addition, the residual activity in assay [8] was found to be 115%; in assay [9], 68%; in assay [20], 102%; in [10], 84%; in assay [11], 29%; in assay [12], 15%. Moreover, the residual activity in [13] was 11%; in assay [14], 79% (inactive); in [15], 85%; in assay [16], 85%; in assay [18] it was 101%; in assay [19], 92%.

In the case of `COc1cc2ncc(-c3ccccc3)nc2cc1OC`, the residual activity in assay [1] is 100%; in assay [2] it was 76%; in [3], 64%; in assay [4], 69%; in [5], 56%; in [8], 133%. For the same compound, the residual activity is 68% in assay [15], 96% in assay [18] and 99% in [19].
